Laboratory results taken from PubChem BioAssay (EPA / NIEHS).
Active and inactive are the calls of the source. Rule for the calls: active = hit-call score of the fitted dose curve at least 0.9, where 1 is the maximum; inactive = score below 0.9.

Key:
[1] = read-out: urokinase plasminogen activator (uPA), PLAU (gene 5328); test: BSK_KF3CT_uPA: BioMAP Diversity Plus: KF3CT Assay for urokinase plasminogen activator (uPA) Biomarker Activity (AID 2283075); conditions: primary human keratinocytes with fibroblasts; actives raise or lower the signal
In short: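 Human keratinocyte plus foreskin fibroblast primary co-culture exposed to chemical for 24 h. uPA levels were quantified by ELISA, and activity was fitted bidirectionally against a DMSO negative-control baseline.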

CD40, CD40 (gene 958) [2] = test: BSK_LPS_CD40: BioMAP Diversity Plus: LPS Assay for CD40 Biomarker Activity (AID 2283076); conditions: primary human HUVEC with PBMC; actives raise or lower the signal
In short: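 ELISA readout of CD40 in HUVEC/PBMC co-culture (BSK_LPS system), 24 h post-dosing; bidirectional curve fit, DMSO baseline; parallel SRB total-protein staining for cytotoxicity.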

[3] = read-out: E-selectin (Homo sapiens) (UniProt P16581); test: BSK_LPS_Eselectin: BioMAP Diversity Plus: LPS Assay for Eselectin Biomarker Activity (AID 2283077); conditions: primary human HUVEC with PBMC; actives raise or lower the signal
In short: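 ELISA readout of E-selectin, 24 h post-dose, HUVEC + PBMC co-culture (LPS system). Gain or loss of signal vs DMSO baseline, bidirectional fit.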

[4] = read-out: Interleukin-8 (IL8), CXCL8 (gene 3576); test: BSK_LPS_IL8: BioMAP Diversity Plus: LPS Assay for Interleukin-8 (IL8) Biomarker Activity (AID 2283078); conditions: primary human HUVEC with PBMC; actives raise or lower the signal
In short: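 HUVEC + PBMC co-culture, LPS-activated; test chemicals dosed, IL-8 read by ELISA at 24 h. Bidirectional curve fit vs DMSO baseline (gain or loss of signal).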

[5] = BSK_LPS_SRB: Viability Assessment in the BioMAP Diversity Plus: LPS Assay (AID 2283079); conditions: primary human HUVEC with PBMC;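 note: total protein by sulforhodamine B absorbance as a cytotoxicity measure; measured one day after compound addition; fitted in both directions against DMSO so loss or gain of signal counts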
In short: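 HUVEC + PBMC co-culture, LPS-stimulated; compound 24 h. 10% TCA fix, 0.1% SRB stain, A560. Bidirectional fit vs DMSO.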

[6] = read-out: Interleukin-1 alpha (IL1a), IL1A (gene 3552); test: BSK_LPS_IL1a: BioMAP Diversity Plus: LPS Assay for Interleukin-1 alpha (IL1a) Biomarker Activity (AID 2283080); conditions: primary human HUVEC with PBMC; actives raise or lower the signal
In short: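 HUVEC/PBMC co-culture, LPS system; 24 h after dosing; IL-1a by ELISA; gain or loss of signal fitted bidirectionally vs DMSO baseline.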

[7] = read-out: Monocyte Chemoattractant Protein-1 (MCP1), CCL2 (gene 6347); test: BSK_LPS_MCP1: BioMAP Diversity Plus: LPS Assay for Monocyte Chemoattractant Protein-1 (MCP1) Biomarker Activity (AID 2283081); conditions: primary human HUVEC with PBMC; actives raise or lower the signal;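 for AC50: secreted MCP-1 protein quantified by ELISA in culture supernatant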
In short: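 ELISA read-out of MCP-1 after 24 h chemical dosing of a human umbilical vein endothelial cell/peripheral blood mononuclear cell co-culture stimulated with LPS. Gain or loss of signal fitted relative to DMSO controls.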

[8] = BSK_LPS_PGE2: BioMAP Diversity Plus: LPS Assay for Prostaglandin E2 (PGE2) Biomarker Activity (AID 2283082); conditions: primary human HUVEC with PBMC; actives raise or lower the signal
In short: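 HUVEC plus human PBMC co-culture stimulated with LPS; secreted PGE2 quantified by ELISA 24 h after chemical dosing. Activity fitted bidirectionally against DMSO baseline; parallel SRB staining (0.1% SRB after 10% TCA fixation, 560 nm) flags overt cytotoxicity.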

[9] = read-out: Macrophage colony-stimulating factor (MCSF), CSF1 (gene 1435); test: BSK_LPS_MCSF: BioMAP Diversity Plus: LPS Assay for Macrophage colony-stimulating factor (MCSF) Biomarker Activity (AID 2283083); conditions: primary human HUVEC with PBMC; actives raise or lower the signal
In short: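 HUVEC + PBMC co-culture (human primary), 24 h post-dose; M-CSF by ELISA; gain/loss of signal fitted bidirectionally vs DMSO baseline.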

[10] = read-out: Tissue Factor, F3 (gene 2152); test: BSK_LPS_TissueFactor: BioMAP Diversity Plus: LPS Assay for Tissue Factor Biomarker Activity (AID 2283084); conditions: primary human HUVEC with PBMC; actives raise or lower the signal
In short: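 HUVEC/PBMC co-culture, LPS-activated; CD142 ELISA read 24 h post-dose; bidirectional curve fit vs DMSO negative control.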

[11] = read-out: Tumor necrosis factor (Homo sapiens) (UniProt P01375); test: BSK_LPS_TNFa: BioMAP Diversity Plus: LPS Assay for Tumour Necrosis Factor alpha (TNFa) Biomarker Activity (AID 2283085); conditions: primary human HUVEC with PBMC; actives raise or lower the signal
In short: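 Human umbilical vein endothelial cells co-cultured with PBMC and stimulated with LPS. TNFa was measured by ELISA 24 h after chemical dosing, fitted bidirectionally relative to DMSO.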

[12] = read-out: Vascular cell adhesion molecule 1 (VCAM1), VCAM1 (gene 7412); test: BSK_LPS_VCAM1: BioMAP Diversity Plus: LPS Assay for Vascular cell adhesion molecule 1 (VCAM1) Biomarker Activity (AID 2283086); conditions: primary human HUVEC with PBMC; actives raise or lower the signal
In short: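 Human umbilical vein endothelial cells co-cultured with PBMC and stimulated with LPS; VCAM-1 measured by ELISA 24 h after dosing. Bidirectional curve fitting against DMSO baseline; cytotoxicity tracked in parallel by SRB total-protein staining.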

CD38, CD38 (gene 952) = test: BSK_SAg_CD38: BioMAP Diversity Plus: SAg Assay for CD38 Biomarker Activity (AID 2283087); conditions: primary human HUVEC with PBMC; actives raise or lower the signal
In short: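 Human HUVEC plus PBMC co-culture stimulated with superantigen; CD38 measured by ELISA 24 h after chemical dosing. Fluorescence read-out, bidirectional fit against DMSO; cytotoxicity tracked in parallel by SRB and Alamar Blue.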

CD40, CD40 (gene 958) [13] = test: BSK_SAg_CD40: BioMAP Diversity Plus: SAg Assay for CD40 Biomarker Activity (AID 2283088); conditions: primary human HUVEC with PBMC; actives raise or lower the signal
In short: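 HUVEC/PBMC co-culture, 24 h post-dose; CD40 by ELISA, fluorescence intensity; bidirectional fit vs DMSO negative control.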

CD69, CD69 (gene 969) = test: BSK_SAg_CD69: BioMAP Diversity Plus: SAg Assay for CD69 Biomarker Activity (AID 2283089); conditions: primary human HUVEC with PBMC; actives raise or lower the signal;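 for AC50: cell surface CD69 protein quantified by ELISA with fluorescence detection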
In short: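 Values derive from bidirectional fitting relative to DMSO vehicle. Cells: umbilical vein endothelium plus peripheral blood mononuclear cells, treated 24 h before fluorescent ELISA for CD69.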

[14] = read-out: Monocyte Chemoattractant Protein-1 (MCP1), CCL2 (gene 6347); test: BSK_SAg_MCP1: BioMAP Diversity Plus: SAg Assay for Monocyte Chemoattractant Protein-1 (MCP1) Biomarker Activity (AID 2283090); conditions: primary human HUVEC with PBMC; actives raise or lower the signal
In short: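 MCP-1 levels in the endothelial–PBMC SAg co-culture were quantified by ELISA at 24 h post-dosing; both increases and decreases versus DMSO scored. Cytotoxicity monitored by SRB total protein in parallel cultures.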

[15] = read-out: E-selectin (Homo sapiens) (UniProt P16581); test: BSK_SAg_Eselectin: BioMAP Diversity Plus: SAg Assay for Eselectin Biomarker Activity (AID 2283091); conditions: primary human HUVEC with PBMC; actives raise or lower the signal
In short: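 E-selectin ELISA readout at 24 h post-dosing in human umbilical vein endothelial cell/PBMC co-culture; gain or loss of signal fitted relative to DMSO baseline.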

[16] = read-out: Monokine induced gamma interferon (MIG), CXCL9 (gene 4283); test: BSK_SAg_MIG: BioMAP Diversity Plus: SAg Assay for Monokine induced gamma interferon (MIG) Biomarker Activity (AID 2283092); conditions: primary human HUVEC with PBMC; actives raise or lower the signal
In short: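 Values reflect bidirectional fitting of ELISA-measured MIG against DMSO vehicle, taken 24 h after dosing of a co-culture of human umbilical vein endothelial cells and peripheral blood mononuclear cells.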

[17] = BSK_SAg_PBMCCytotoxicity: PBMC Cytotoxicity Assessment in the BioMAP Diversity Plus: SAg Assay (AID 2283093); conditions: primary human HUVEC with PBMC;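 note: PBMC viability measured as Alamar Blue reduction fluorescence at 546/580 nm; fitted both ways against DMSO so a hit may be loss or gain of signal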;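 for AC50: PBMC superantigen activated with SEB plus TSST-1 one hour after compound addition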
In short: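 Human umbilical vein endothelial cells co-cultured with PBMC; PBMC (75,000/well) pre-treated with compound 1 h, then activated with SEB and TSST-1 (20 ng/mL final each) for 90 h. Alamar Blue added 6 h, fluorescence 546/580 nm; bidirectional fit versus DMSO.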

[18] = read-out: Interleukin-8 (IL8), CXCL8 (gene 3576); test: BSK_SAg_IL8: BioMAP Diversity Plus: SAg Assay for Interleukin-8 (IL8) Biomarker Activity (AID 2283094); conditions: primary human HUVEC with PBMC; actives raise or lower the signal
In short: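 Human umbilical vein endothelial cells co-cultured with PBMC, stimulated with superantigen; IL-8 measured by ELISA 24 h after chemical dosing. Bidirectional fitting versus DMSO; SRB staining in parallel cultures tracks cytotoxicity.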

Measured: AC50

Tumor necrosis factor (Homo sapiens), sequence (P01375 whole entry, looked up): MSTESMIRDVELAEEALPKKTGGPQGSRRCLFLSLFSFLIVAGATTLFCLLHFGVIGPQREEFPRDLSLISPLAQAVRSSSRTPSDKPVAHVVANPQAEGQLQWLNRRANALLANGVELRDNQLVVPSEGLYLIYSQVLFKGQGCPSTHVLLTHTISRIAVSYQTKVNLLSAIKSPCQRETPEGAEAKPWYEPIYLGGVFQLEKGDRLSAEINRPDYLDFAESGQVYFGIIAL
E-selectin (Homo sapiens), sequence (P16581 whole entry, looked up): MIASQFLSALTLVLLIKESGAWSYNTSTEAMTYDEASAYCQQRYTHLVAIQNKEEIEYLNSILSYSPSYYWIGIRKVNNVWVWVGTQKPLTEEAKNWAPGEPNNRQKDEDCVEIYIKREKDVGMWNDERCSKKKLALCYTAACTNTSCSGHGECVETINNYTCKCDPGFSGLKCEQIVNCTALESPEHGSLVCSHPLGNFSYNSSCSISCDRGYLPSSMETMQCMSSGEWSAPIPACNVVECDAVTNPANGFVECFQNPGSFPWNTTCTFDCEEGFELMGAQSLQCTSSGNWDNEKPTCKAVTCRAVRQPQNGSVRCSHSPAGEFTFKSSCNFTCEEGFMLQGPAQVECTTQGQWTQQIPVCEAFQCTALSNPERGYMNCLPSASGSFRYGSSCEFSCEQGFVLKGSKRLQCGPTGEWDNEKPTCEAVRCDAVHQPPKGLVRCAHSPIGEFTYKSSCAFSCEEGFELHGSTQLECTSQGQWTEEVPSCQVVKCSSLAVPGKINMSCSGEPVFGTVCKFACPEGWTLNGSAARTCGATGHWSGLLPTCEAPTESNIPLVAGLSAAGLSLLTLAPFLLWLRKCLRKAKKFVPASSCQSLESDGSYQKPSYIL

COc1ccccc1N
inactive: all assays above

Oc1c(Br)cc(Br)cc1Br
active: CD40, CD40 (gene 958) [2] 13.9 µM | CD38, CD38 (gene 952) 30.3 µM | CD40, CD40 (gene 958) [13] 20 µM | CD69, CD69 (gene 969) 35 µM | [15] 20 µM
inactive: all other assays above

CC(C=O)Cc1ccc2c(c1)OCO2 (stereo not given)
inactive: all assays above

Oc1ccc(Cc2ccc(O)cc2)cc1
inactive: all assays above

O=S(=O)(c1ccc(Cl)cc1)c1cc(Cl)c(Cl)cc1Cl
active: CD38, CD38 (gene 952) 3.97 µM
inactive: all other assays above

O=C1C=CC(=O)c2ccccc21
active: [1] 2.86 µM | CD40, CD40 (gene 958) [2] 1.37 µM | [3] 1.44 µM | [4] 1.37 µM | [5] 5.33 µM | [6] 1.07 µM | [7] 2.7 µM | [9] 1.82 µM | [10] 1.52 µM | [11] 0.623 µM | [12] 2 µM | CD38, CD38 (gene 952) 1.04 µM | CD40, CD40 (gene 958) [13] 2.17 µM | CD69, CD69 (gene 969) 0.836 µM | [14] 2.39 µM | [15] 1.12 µM | [16] 1.53 µM | [17] 0.102 µM | [18] 0.709 µM
inactive: [8]

CCCCOC(=O)COC(=O)c1ccccc1C(=O)OCCCC
inactive: all assays above

Cc1cc(Cl)ccc1N
inactive: all assays above

CC(C)(C)c1cc([N+](=O)[O-])cc(C(C)(C)C)c1O
active: CD40, CD40 (gene 958) [2] 0.492 µM | [3] 0.345 µM | [5] 0.683 µM | [9] 0.452 µM | CD38, CD38 (gene 952) 0.332 µM | CD40, CD40 (gene 958) [13] 0.474 µM | CD69, CD69 (gene 969) 0.322 µM | [14] 0.458 µM | [15] 0.219 µM | [18] 0.0941 µM
inactive: all other assays above

N#CCCC(Br)(C#N)CBr (stereo not given)
inactive: [8]
active: [1] 23.9 µM | CD40, CD40 (gene 958) [2] 8.78 µM | [3] 20 µM | [4] 26.7 µM | [5] 20 µM | [6] 11.7 µM | [7] 11 µM | [9] 10.6 µM | [10] 21.4 µM | [11] 13 µM | [12] 9.05 µM | CD38, CD38 (gene 952) 10.2 µM | CD40, CD40 (gene 958) [13] 11.2 µM | CD69, CD69 (gene 969) 17 µM | [14] 20 µM | [15] 20 µM | [16] 30 µM | [17] 2.52 µM | [18] 20 µM

CC(C)(COCC1CO1)COCC1CO1 (stereo not given)
active: CD69, CD69 (gene 969) 20 µM | [15] 20 µM
inactive: all other assays above

Cc1ccccc1OP(=O)(Oc1ccccc1C)Oc1ccccc1C
inactive: [8] | [11]
active: [1] 20 µM | CD40, CD40 (gene 958) [2] 9.38 µM | [3] 9.59 µM | [4] 12.6 µM | [5] 12.3 µM | [6] 11 µM | [7] 12.7 µM | [9] 11.2 µM | [10] 27.5 µM | [12] 11.4 µM | CD38, CD38 (gene 952) 28.9 µM | CD40, CD40 (gene 958) [13] 12.5 µM | CD69, CD69 (gene 969) 13.8 µM | [14] 14.8 µM | [15] 30.6 µM | [16] 33.6 µM | [17] 26.6 µM | [18] 12.4 µM

CCOP(=O)(OCC)OC(=CCl)c1ccc(Cl)cc1Cl
active: [1] 33.2 µM | CD40, CD40 (gene 958) [2] 20 µM | [9] 22.5 µM | [10] 11.9 µM | CD40, CD40 (gene 958) [13] 20 µM | CD69, CD69 (gene 969) 20 µM | [15] 28.6 µM
inactive: all other assays above
